Only some compounds are listed: those with a hit (about 5.4% of all), similar ones and a draw of the others.
GAA850 FXN act = increases GAA850 frataxin promoter reporter activity; activation, % at 6 µM; 360,000 tested, 0.56% active; HEK293 lucGAA850 FXN promoter luciferase reporter, 24 h; percent of 10 µM SAHA response;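 active means activation above the average of all compounds screened plus 3 SD, cutoff fixed separately per campaign, cut at about 7.5% in these data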;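 further: 0% = DMSO wells and 100% = 10 µM SAHA wells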
HSF1 inh = HSF1 inhibition. NIH3T3-HGL HSE-luciferase, MG132-induced, luminescence 8 h; active compounds read low. activity change, negative = inhibition, % at 7.5 µM (by protocol). 300,000 tested, 0.77% active;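 active means more than half of replicate wells show activity change below -50%, luminescence cut by over half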;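 further: luciferase reports HSF-1 transcriptional activity via heat shock element; 0% = median of DMSO wells and -100% = zero luminescence signal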
DAX1 inh = inhibits human nuclear receptor DAX1; P51843; HEK293 Gal4-DAX1 luciferase reporter, luminescence; inhibition, % at 6.75 µM; 340,000 tested, 0.99% active; AID 504766;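 active means inhibition above the mean over all tested compounds plus 3 SD, cut at about 4.2% in these data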;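 further: 0% = DAX1-transfected cells with DMSO and 100% = empty-vector control cells with DMSO; inhibition shows as a rise in luminescence from relieved DAX1 repression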
HSF1 activator = increases HSF-1 driven luciferase reporter signal; NIH3T3-HGL HSF-1 luciferase reporter, MG132, 8 h; 100% = twice DMSO control signal; activation, % at 9 µM; 300,000 tested, 1.7% active;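 active means mean replicate activation of at least 50% with a set share of replicates each reaching 50%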;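 further: 0% = median of the neutral control wells and 100% = twice that signal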
AHR act = activators of human aryl hydrocarbon receptor | P35869 | AHR-responsive luciferase reporter cells, luminescence | activation, % at 5 µM | 320,000 tested, 2.5% active | AID 2796; in the data active means activation above about 47%;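 further: 0% = vehicle wells and 100% = reference agonist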
Starred values were filed as active, the others as inactive; . = no result shown.

SMILES | GAA850 FXN act | HSF1 inh | DAX1 inh | HSF1 activator | AHR act
O=S(=O)(Cc1cc(-c2ccc(Cl)cc2)no1)c1ccccc1 | 3 | 14 | 1 | 13 | 3
CCOc1cc(/C=N/O)ccc1OCc1ccc([N+](=O)[O-])cc1 | 4 | 14 | 1 | 27 | 78*
COCCNC(=O)C(=O)N/N=C/c1cccs1 | 0 | 5 | 2 | 11 | 8
Cc1ccc2c(c1)c(-c1ccccc1)nc1nncn12 | 2 | -4 | -1 | -4 | 53*
O=C(Nc1nc2ccccc2[nH]1)c1ccccc1OC(F)F | -2 | 26 | -2 | 60* | 51*
c1ccc(-c2nc3c([nH]2)CCc2nonc2-3)cc1 | 0 | 18 | 1 | 18 | 21
CCCn1nnc(NC(=O)c2ccccc2Cl)n1 | 2 | 10 | 2 | -4 | 1
NC(=S)N=Nc1c(O)[nH]c2c(Br)cc(Br)cc12 | 0 | 13 | . | 30 | 63*
O=C(O)CN1C(=O)/C(=C\c2cccc(OCc3ccccc3F)c2)SC1=S | 2 | 20 | 0 | 58* | 2
CN(CC(=O)N1CCCCCC1)S(=O)(=O)c1ccc(Br)s1 | . | 5 | . | 37 | 8
COc1ccccc1C(=O)Nc1ccc(Oc2ncnc3sc(-c4ccccc4)cc23)cc1 | 1 | -3 | -2 | -17 | 80*
COC(=O)c1cc(S(=O)(=O)NCc2ccc(F)cc2)cn1C | 1 | -53* | 1 | -63 | -1
CC(OC(=O)c1nccnc1N)C(=O)Nc1ccc(S(=O)(=O)N2CCCC2)cc1 (stereo not given) | 2 | -3 | 4.6* | 12 | 1
COc1cc(OC)nc(Oc2ccccc2C(=O)Oc2ccc(C)cc2)n1 | -1 | -3 | 0 | -8 | 0
Cc1ccc(-n2ncc3ccccc3c2=O)cc1Cl | 2 | 75 | 4.7* | 88* | 8
CN1CCN(c2ccc(NC(=O)c3ccc(-c4ccccc4F)o3)cc2)CC1 | 4 | . | 2 | . | 64*
Cc1[nH]c2ccccc2c(=O)c1C(=O)/C=C/c1ccccc1 | -13 | 111 | -6 | 87* | -2
Cc1ccc(S(=O)(=O)NC2c3cccc4cccc(c34)C2Sc2ncccn2)cc1 (stereo not given) | 4 | -11 | -1 | 3 | 4
CN(C)c1ccc(/C=N/NC(=O)c2cc(-c3ccc4c(c3)OCO4)n[nH]2)cc1 | -4 | 16 | -2 | 42 | 44
Cc1cccc(NC(=O)c2cccc(C(=O)Nc3cccc(C)n3)c2)n1 | 1 | 1 | 0 | 8 | 50*
CC1=CC(=O)C=C(C)C1=NOC(=O)/C=C\c1ccccc1 | 1 | 42 | 0 | 65* | 5
Cc1cc(C)cc(C(=O)NC(CC(N)=O)c2ccc(NCC3CC3)c([N+](=O)[O-])c2)c1 (stereo not given) | -1 | 5 | 0 | 10 | -1
O=S(=O)(NCc1nnnn1-c1ccc(F)cc1)c1ccc(F)cc1 | 2 | . | 0 | . | .
N#CC(C#N)=C/C(C#N)=C(/N)N1CCN(c2ccc(Cl)cc2)CC1 | 3 | 0 | 0 | -1 | -12
COc1ccc(C(c2c(NC(C)=O)sc3c2CCCC3)N2CCN(CCO)CC2)cc1OC (stereo not given) | -1 | 2 | 0 | 13 | -1
SMILES | GAA850 FXN act | HSF1 inh | DAX1 inh | HSF1 activator | AHR act
CCn1ncc(Br)c1C(=O)Nc1ccccc1C(=O)OC | 1 | 3 | 0 | -3 | 0
O=C(Cc1ccc(Cl)c(Cl)c1)N1CCOCC1 | 2 | 5 | 0 | 43 | 1
CCOC(=O)/C(=C\c1ccccc1)NC(=O)c1ccccc1 | 3 | 13 | 2 | 16 | 5
Cc1ccc(S(=O)(=O)N[C@@H](Cc2ccccc2)C(=O)N2CCC[C@@H]2C(=O)O)cc1 | 0 | -1 | 1 | -1 | 6
Cc1cc(C(=O)O/N=C(\N)c2ccncc2)ccc1[N+](=O)[O-] | 2 | 28 | 4.4* | 45 | -4
CC(CN1CCOCC1)OC(=O)C(c1ccccc1)c1ccccc1 (stereo not given) | -3 | -63* | -1 | -73 | 2
CCOc1ccc(N2CC(C(=O)N3CCc4ccccc43)CC2=O)cc1 (stereo not given) | 2 | 7 | -1 | 52* | 15

Screens from PubChem.
